# Screens: PubChem BioAssay, National Center for Advancing Translational Sciences (NCATS)
# L3MBTL1 inh = L3MBTL1 (human) inhibition. Q9Y468. AlphaScreen L3MBTL1–H3K9me1 peptide binding. Potency, µM (series often up to 57.1 µM), inactives show at the top dose activity, negative = inhibition, most hits filed as inhibitors. 230,000 compounds, 0.66% hits; note: % is set by controls: 0 for no effect and ±100 for the full control effect; nearly all actives have a fitted effect of over 60% in size
#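 AlphaScreen assay: L3MBTL1 (50 nM final) was preincubated 30 min at room temperature with biotinylated H3(1-15)K9me1 peptide (75 nM final), then 30 min with library compounds; streptavidin donor and nickel chelate acceptor beads (10 ug/mL final) added, 30 min dark.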
# G9a inh = blocks human histone lysine methyltransferase G9a. G9a H3K9 monomethylation, AlphaScreen, 2 h. 350,000 compounds, 8.8% hits. Potency, µM (highest dose often 102 µM), inactives show at the top dose activity, negative = inhibition, actives largely listed as inhibitors; note: % is set by controls: 0 for no effect and ±100 for the full control effect; nearly all actives have a fitted effect of over 75% in size
#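 Compounds were preincubated with 20 nM G9a for 15 min, after which biotinylated H3K9 peptide (500 nM) and SAM (20 uM) started a 2 h room-temperature reaction. Monomethylated product was quantified by antibody-based AlphaScreen chemiluminescence.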
# HP1b chromo inh = blocks HP1-beta chromodomain binding to methylated histone tails | P83916 | AlphaScreen HP1-beta / biotin-H3K9me3 peptide binding | Potency, µM (highest dose often 114 µM), for the others: top-dose activity change, negative = inhibition, most hits filed as inhibitors | 390,000 compounds, 0.56% hits; note: nearly all actives have a fitted effect of over 70% in size
#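 AlphaScreen: HP1-beta (50 nM) preformed 30 min with biotin-H3(1-18)K9me3 peptide (50 nM) in PBS pH 7.4, 0.01% Tween-20. Compound added for 30 min at RT, then streptavidin donor/nickel chelate acceptor beads (10 ug/mL) for 30 min.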
# Sfp inh = inhibitors of Bacillus subtilis Sfp phosphopantetheinyl transferase; Q9F4F7; Biochemical Sfp PPTase activity, qHTS; Potency, µM, without a hit: largest response in the series, negative = inhibition, usual class: inhibitors; 310,000 compounds, 3.5% hits; AID 1490;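 note: the enzyme is Sfp with the accession as filed and its product quenches rhodamine fluorescence; 0% = enzyme reaction without inhibitor and -100% = no enzyme wells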
#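 Sfp 15 nM + cpd, 15 min RT; start w/ rhodamine-CoA 5 uM, BHQ-2-YbbR 12.5 uM (final); 50 mM Hepes pH 7.6, 10 mM MgCl2, 0.01% NP-40, 0.01% BSA; read 525/598 nm at 0 and 30 min.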
# JMJD2A Tudor inh = inhibitors of human JMJD2A Tudor domain | 390,000 compounds, 4.4% hits | Potency, µM (doses to about 114 µM), without a hit: at the highest dose activity change, negative = inhibition, usual class: inhibitors | AlphaScreen JMJD2A-Tudor / H3K4me3 peptide binding | O75164 | AID 504339; note: % is set by controls: 0 for no effect and ±100 for the full control effect; nearly all actives have a fitted effect of over 50% in size
# BAZ2B block = BAZ2B (human) inhibition. Q9UIF8. AlphaScreen BAZ2B-H3K14Ac peptide displacement. Potency, µM (series often up to 114 µM), for inactives: at the top dose activity change, negative = inhibition, actives largely listed as inhibitors. 360,000 compounds, 4.4% hits; note: % is set by controls: 0 for no effect and ±100 for the full control effect; nearly all actives have a fitted effect of over 60% in size
#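 Protein-peptide AlphaScreen: BAZ2B 50 nM, b-H3K14Ac 50 nM, 1x PBS pH 7.4 + 0.01% Tween-20. Preincubation 30 min RT; cpd 30 min RT (top 110 uM); beads 20 min RT, light-protected.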
# * hit, by the source's call; ? = inconclusive; . = no result shown; [ ] = remark or other dose. In the library only some 12% were active in any assay of this set; here they are far more common. Calls come from the whole dose curve; as a rule, active = well fitted curve in the direction sought with a large enough effect; inconclusive = small, poorly fitted or top-dose-only effect, or another doubt; inactive = no such curve, though single readings can be large; an effect the other way counts as inactive or inconclusive. Potency is the fitted concentration of half-maximal effect.
SMILES,L3MBTL1 inh,G9a inh,HP1b chromo inh,Sfp inh,JMJD2A Tudor inh,BAZ2B block
CCC(C(=O)NC1CCCCC1)N(Cc1cccs1)C(=O)CCC(=O)Nc1cc(C)on1 (stereo unspecified),.,-1%,-5%,20%,-3%,-6%
COC(=O)c1cccc(NC(=O)/C=C/c2ccc([N+](=O)[O-])cc2)c1,2%,2%[59 µM],-10%,-8%,-20%,-30%
COc1cc(C(C(=O)NCc2ccccc2)N(C(=O)c2snc(C(N)=O)c2N)C2CCCC2)cc(OC)c1OC (stereo unspecified),.,?,20%,11%,-8%,-8%
COc1cccc(-c2nccc(N(C)Cc3ccco3)n2)c1,.,5%[0.501 µM],.,?,.,.
CCCSc1nc(C)c(-c2csc(C(C#N)=C3CCCC3)n2)cc1C#N,?,?,1%,71µM*,50µM*,20µM*
O=C(c1cccc(F)c1)N1CCC(N2CCCCCC2)CC1,.,22µM*,?,0%,2.2µM*,56µM*
CCOc1cc(/C=C2\SC(=S)N(Nc3ccccc3)C2=O)ccc1O,?,?,50µM*,?,0%[11.4 µM],20µM*
NCCC(=O)O,.,35%[59 µM],.,-4%,.,.
CCOC(=O)c1c(C)oc2c1c(C=NCCO)c(O)c1ccccc12,?,50µM*,-2%,50µM*,?,-39%
CSc1nc(NCc2ccco2)c2ccccc2n1,.,?,-29%,10%,-13%[11.4 µM],-33%
O=C(N/N=C/c1cc([N+](=O)[O-])ccc1Cl)c1cc(-c2ccccc2)nc2ccccc12,.,10%[12.7 µM],50%,-20%,0%,-1%
C#CCOCCOCCOCCNc1nc(N2CCN(C(=O)[C@H](CCCCN)n3cc([C@@H](N)C(C)CC)nn3)CC2)nc(N2CCN(C(=O)[C@H](CCCCN)n3cc([C@@H](N)CC(C)C)nn3)CC2)n1 (stereo partly specified),0%,?,23%,15%,?,71µM*
O=C(C1CCCO1)N1CCN(S(=O)(=O)c2ccccc2)CC1 (stereo unspecified),10%,?,48%,9%,-11%,-4%
O=C(CSc1nnc(SCc2cccc3ccccc23)s1)N/N=C/c1c[nH]c2ccccc12,-7%,?,11%,4%,-30%,-7%
Cc1cccc(C(C)C)c1NC(=O)c1cc2ccccc2o1,-8%,.,31%,5%,2%,2%
O=C(O)c1cccc(S(=O)(=O)Nc2ccc([N+](=O)[O-])cc2O)c1,0%,22µM*,11%,?,?,-28%
O=C(NCc1n[nH]c(=S)n1-c1ccc(Br)cc1)c1ccc(S(=O)(=O)N2CCCC2)cc1,0%,2.5µM*,23%,-1%,-32%,-35%
Cc1ccccc1N=CC=C1OC(C)(C)C(C)(C)O1,-9%,40µM*,22%,?,-13%,1%
COc1ccc(N=CC=C2OC(C)(C)C(C)(C)O2)cc1OC,-3%,32µM*,40%,-2%,-26%,?
COc1ccc(-c2nnc(SCC(=O)NCc3ccco3)o2)cc1,.,?,13%,-24%,-27%,-39%
CCC(=S)/C=C1\Sc2ccc3ccccc3c2N1CCCS(=O)(=O)O,-6%,?,.,35µM*,.,?
COc1ccc(-c2cn3c(C)c(C(=O)Nc4ccncc4)sc3n2)cc1,.,13µM*,45%,45µM*,-17%,-33%
CCOC(=O)N1CCN(S(=O)(=O)c2c(C)nc3sccn3c2=O)CC1,.,0%,16%,23%,-19%,-11%
COC(=O)c1cc2oc3ccccc3c2n1CC(=O)Nc1ccc(C)cc1Cl,.,1%[59 µM],19%,.,-16%,3%
O=C(N/N=C/c1ccncc1)c1cc2ccccc2cc1O,.,?,27%,8%,-33%,-30%
SMILES,L3MBTL1 inh,G9a inh,HP1b chromo inh,Sfp inh,JMJD2A Tudor inh,BAZ2B block
CN(C)S(=O)(=O)c1cccc(C(=O)OCC(=O)Nc2ccccc2OC(F)F)c1,2%,10%,?,12%,79µM*,6%
Cc1cccc(Nc2n[nH]c(=S)s2)c1C,1%,?,?,20µM*,5.6µM*,45µM*
c1ccc(Nc2nc(NCc3ccco3)c3ccccc3n2)cc1,-19%,50µM*,?,16µM*,50µM*,?
COc1cc(Cl)c(C)cc1NC(=O)C(OC(=O)CNC(=O)c1ccccc1)c1ccccc1 (stereo unspecified),.,.,.,.,-22%,.
Cc1ccnc(NS(=O)(=O)c2ccc(NC(=O)C3CCCCC3)cc2)n1,7%,?,9%,1%,-6%,-4%
COc1cc(-c2c(C#N)c(N)nc3[nH]c(=S)[nH]c(=O)c23)ccc1O,.,71µM*,43%,-17%,-14%,-5%
O=C(CSc1nnc(C2CCCCC2)n1Cc1ccccc1)NCc1ccco1,-2%,?,?,-9%,28µM*,-9%
COc1ccccc1N1CCN(CC(O)COc2cc(C)cc(C)c2)CC1 (stereo unspecified),.,?,15%,.,79µM*,?
O=C(CN1C(=O)/C(=C2\SC(=S)N(C3CCS(=O)(=O)C3)C2=O)c2ccccc21)Nc1ccccc1 (stereo unspecified),4%,25µM*,-11%,28µM*,-9%,6%
Cc1c(OCC(=O)NCc2ccccn2)ccc2c3c(c(=O)oc12)CCCC3,.,?,14%[57 µM],-9%,50µM*,-13%
C1=C(c2ccco2)N2CCN=C2S1,-4%[2.29 µM],-1%[0.501 µM],19%,?,-14%,0%
Cc1cccc(OCC(=O)Nc2ccc3nc(SCc4ccccc4)sc3c2)c1,.,25%[59 µM],57%,.,4%,-3%
Cc1ccc2c(c1)c(N1CCCC1=O)c(C(=O)Nc1ccc(F)cc1F)n2C,.,5%[59 µM],30%,.,1%,1%
COc1ccc(C(=O)C(/C=N/O)=N/Nc2ccc(F)cc2)cc1,?,18µM*,20%,-2%,-16%,?
COc1cc(C2SC(C)C(=O)N2CCc2ccccc2)cc(OC)c1OC (stereo unspecified),.,50µM*,31%,-6%,-7%,-3%
CN(C)c1ccc(NC(=O)c2cccc(N3C(=O)CCC3=O)c2)cc1,-5%,40µM*,15%,-3%,-32%,-12%
CC(C)(C)c1ccccc1OCCOCCN1CCCCCC1,2%[11.4 µM],-43%,16%,-9%,-13%,-38%
CN1CCc2c(sc3c2C(=O)NC(c2cn(Cc4ccccc4)c4ccccc24)N3)C1 (stereo unspecified),-11%,?,?,-22%,40µM*,45µM*
C/C(=N\NC(=O)c1ccccc1-n1cccc1)C1CC1,-2%,-11%,12%,4%,-19%,-8%
Cc1cc(/C=C\c2ccc3cc(N(C)C)ccc3[n+]2C)c(C)n1-c1ccccc1,32µM*,13µM*,?,?,50µM*,13µM*
Clc1ccc(C(c2ccccc2)N2CCN(c3ccccn3)CC2)cc1 (stereo unspecified),0%,29%,-13%,-1%,-8%,-14%
